Screening data as filed in PubChem BioAssay.
Most compounds without a hit are left out; they make up all but 4.1% or so of the library.
KLF5 inhibitor = kruppel-like factor 5 inhibition; DLD-1 KLF5 promoter-luciferase reporter, luminescence; AID 1700; hit rate 0.23% among 290,000; inhibition, % at 5 µM;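 active = inhibition above a per-plate limit of that plate's mean compound inhibition plus 3 SD, cut at about 60% in these data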;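 also: higher means less KLF5 promoter-driven luciferase light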
Jurkat NFkB inh = lowers PMA/ionomycin-induced NF-kB signal in Jurkat cells; PMA/ionomycin-induced NF-kB luciferase reporter, luminescence; inhibition, % at 4 µM; hit rate 0.53% among 330,000; in the data active = inhibition above about 50%
697 NFkB inh = lowers PMA/ionomycin-induced NF-kB signal in 697 B cells. 697 B-cell NF-kB luciferase reporter, 16 h. hit rate 0.33% among 330,000. AID 435022. inhibition, % at 4 µM; in the data active = inhibition above about 35%
Gli-Sufu antag = blocks Gli-Sufu signaling in a luciferase reporter; Sufu-KO-LIGHT fibroblasts, Gli luciferase reporter luminescence; inhibition, % at 5 µM; hit rate 0.74% among 340,000;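 active = inhibition above about 55%, limit read from the data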
aSyn 5UTR inh = MLPCN primary screen, SNCA 5' untranslated region; alpha-synuclein 5'UTR reporter, inhibitor activity; inhibition, % (tested at 7.5 µM); hit rate 0.82% among 300,000; in the data active = inhibition above about 60%;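 also: H4 neuroglioblastoma cells stably carrying SNCA 5'UTR luciferase fusion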
Mdm2 MdmX PPI = human Mdm2/MdmX binding inhibition; O15151+Q00987; SaOS-2 split-luciferase Mdm2/MdmX complementation, luminescence; inhibition, % at 8 µM; hit rate 3% among 330,000; AID 485346;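 active = inhibition of at least 50% at 8 µM in the primary screen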
Target sequence (O15151 whole entry, looked up): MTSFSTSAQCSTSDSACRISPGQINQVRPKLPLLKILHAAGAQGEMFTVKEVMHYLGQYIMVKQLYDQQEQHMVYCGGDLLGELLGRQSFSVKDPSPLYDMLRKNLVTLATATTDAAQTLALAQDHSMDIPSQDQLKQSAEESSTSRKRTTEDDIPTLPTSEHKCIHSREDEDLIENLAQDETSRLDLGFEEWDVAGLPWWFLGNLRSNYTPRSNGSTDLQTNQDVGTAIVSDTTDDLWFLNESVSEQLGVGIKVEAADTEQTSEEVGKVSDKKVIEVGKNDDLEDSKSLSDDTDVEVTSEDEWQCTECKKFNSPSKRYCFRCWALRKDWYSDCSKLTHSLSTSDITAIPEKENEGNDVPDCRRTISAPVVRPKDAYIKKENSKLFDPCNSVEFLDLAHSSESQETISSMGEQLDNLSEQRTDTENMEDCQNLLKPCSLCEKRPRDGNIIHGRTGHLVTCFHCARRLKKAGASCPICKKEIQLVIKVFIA
Target sequence (Q00987 whole entry, looked up): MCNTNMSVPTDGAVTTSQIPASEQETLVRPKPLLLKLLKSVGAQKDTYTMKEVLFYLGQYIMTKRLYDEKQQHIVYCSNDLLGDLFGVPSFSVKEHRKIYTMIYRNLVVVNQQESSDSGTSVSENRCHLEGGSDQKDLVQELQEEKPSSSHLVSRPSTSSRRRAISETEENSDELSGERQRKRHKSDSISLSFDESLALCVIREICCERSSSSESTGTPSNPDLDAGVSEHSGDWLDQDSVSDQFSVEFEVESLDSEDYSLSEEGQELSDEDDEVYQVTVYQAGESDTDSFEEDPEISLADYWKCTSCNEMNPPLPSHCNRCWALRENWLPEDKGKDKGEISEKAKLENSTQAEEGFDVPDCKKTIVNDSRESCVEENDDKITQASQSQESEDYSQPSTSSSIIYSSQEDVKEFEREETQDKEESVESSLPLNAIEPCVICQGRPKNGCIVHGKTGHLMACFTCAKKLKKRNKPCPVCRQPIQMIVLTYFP
Mdm2 MdmX conf = human Mdm2/MdmX binding inhibition, confirmed. shares compounds with Mdm2 MdmX PPI. luminescent assay. hit rate 55% among 10,000. inhibition, % at 8 µM; in the data active = inhibition above about 40%
Full FLuc ctr = counter-screen for Mdm2/MdmX inhibitors: full-length luciferase; shares compounds with Mdm2 MdmX PPI; SaOS-2 full-length luciferase counterscreen, luminescence; inhibition, % at 8 µM; hit rate 77% among 6,200; AID 504607;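 active = mean inhibition at 8 µM reaching about 37%, which flags the compound as non-specific, limit read from the data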;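 also: p53-null SaOS-2 cells with luciferase driven by a doxycycline-inducible promoter; compound on cells about two nights before reading with doxycycline added after day one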
Large screens that a line does not name were inactive (follow-up assays come after a bar, where shown).

CC(=O)c1ccc(-n2c(C)c(C(C)=O)c3cc(O)ccc32)cc1	Mdm2 MdmX PPI 62 | Mdm2 MdmX conf 65 | Full FLuc ctr 48
CCN1CCN(c2ccc(S(=O)(=O)N3CCCCC3)cc2NC(=O)/C=C/c2ccc(OC(F)F)cc2)CC1	Mdm2 MdmX PPI 82.5 (no result: KLF5 inhibitor) | Mdm2 MdmX conf 52.4 | Full FLuc ctr 69.3
CCC(=O)N1CCN(c2nc3ccccc3s2)CC1	none
O=[N+]([O-])c1ccc(SCc2ccncc2)nc1	none
N#CC1CCN(C(=O)c2ccc3c(Cl)c4c(nc3c2)CCCC4)CC1	Mdm2 MdmX PPI 52.4 | Mdm2 MdmX conf inactive
C/C(=N\OCC(=O)OCC(=O)NC(=O)c1ccccc1)c1ccc2c(c1)OCO2	none (no result: KLF5 inhibitor)
C[C@H]1CC[C@H]2C(=O)N3[C@H](c4ccccc4Br)[C@@H](C)CC[C@H]3C(=O)N2[C@@H]1c1ccccc1Br	Mdm2 MdmX PPI 79 (no result: Gli-Sufu antag) | Mdm2 MdmX conf 51 | Full FLuc ctr 68
Cc1ccc2cc3c(N)c(C(=O)N4CC(=O)Nc5ccccc54)sc3nc2c1	aSyn 5UTR inh 82, Mdm2 MdmX PPI 64 (no result: Gli-Sufu antag) | Mdm2 MdmX conf 57 | Full FLuc ctr 83
CC1CCCN(C(=O)Cn2nnc(-c3ccccc3F)n2)C1 (stereo not given)	none
CCc1cc(=O)oc2cc3occ(C)c3cc12	none
O=C(COC(=O)C12CC3CC(CC(Br)(C3)C1)C2)Nc1ccc2[nH]c(=O)[nH]c2c1	none (no result: KLF5 inhibitor)
Cc1nn(C)c(C)c1S(=O)(=O)N(CC(=O)N1CCc2ccccc21)c1ccc(C(C)C)cc1	Mdm2 MdmX PPI 63 | Mdm2 MdmX conf inactive
CCN(C[C@H]1N[C@@](CC)(C(=O)OC)[C@H]2C(=O)N(Cc3ccccc3)C(=O)[C@@H]12)C(=O)Nc1ccc(C)cc1	none (no result: KLF5 inhibitor, aSyn 5UTR inh)
CCC(=O)Nc1ccc(/C(C)=N\NC(=O)c2ccc(C)s2)cc1	none
COc1ccc(NC(=O)N2CCC(n3cnc4ccccc43)CC2)cc1	none
O=C1NCCc2c1[nH]c1ccccc21	none
Cc1ccc(-c2csc3ncnc(Sc4nnc(CN5CCCCCC5=O)o4)c23)cc1	Mdm2 MdmX PPI 83.4 | Mdm2 MdmX conf 100.2 | Full FLuc ctr inactive
CCc1ccc(NC(=O)CSc2nc3ccccc3c(=O)n2CCCN2CCC(C)CC2)cc1	Mdm2 MdmX PPI 86 | Mdm2 MdmX conf 49 | Full FLuc ctr 36
COc1ccc(-c2cc(C)no2)cc1S(=O)(=O)Nc1ccccc1	Mdm2 MdmX PPI 55.0 | Mdm2 MdmX conf 67.4 | Full FLuc ctr 63.2
CCN1CCN(C(=O)C(C)Nc2ccc(OC)cc2OC)CC1 (stereo not given)	none
Nc1ccccc1-n1c(=O)n(Cc2ccccc2F)c(=O)c2[nH]cnc21	none
COc1cccc(-c2ccc3ncnc(NCc4cccnc4)c3c2)c1	Mdm2 MdmX PPI 68.5 (no result: KLF5 inhibitor, aSyn 5UTR inh) | Mdm2 MdmX conf 48.4 | Full FLuc ctr inactive
COc1ccc(CNC(=S)Nc2ccc3nc(N4CCN(C)CC4)cc(C)c3c2)cc1	none
CCOc1ccccc1Nc1cc2n(c(=O)n1)CCc1cc(OC)c(OC)cc1-2	none
CCCc1c(O)nc(SC2CC(=O)N(c3ccc(C)c(Cl)c3)C2=O)[nH]c1=O (stereo not given)	none (no result: KLF5 inhibitor)
Cc1cc(-c2ccc(C)c(S(=O)(=O)NCC3CCN(Cc4cccc(F)c4)CC3)c2)on1	none
COc1ccc(C(=O)O/N=C(\N)c2ccccn2)c(OC)c1	Mdm2 MdmX PPI 69 | Mdm2 MdmX conf inactive
COc1ccc(C(=O)O/N=C(\N)c2ccc(OC)c(OC)c2)cc1	Mdm2 MdmX PPI 86 | Mdm2 MdmX conf inactive
O=C(CCS(=O)(=O)Cc1ccccc1)Nc1nc2c(s1)CCCC2	Mdm2 MdmX PPI 56 | Mdm2 MdmX conf 63 | Full FLuc ctr 61
Cc1ccc(NC(CC(=O)c2ccccc2)c2ccc(F)cc2)cc1 (stereo not given)	none
O=C(Nc1ccc([N+](=O)[O-])cc1)C(Cc1ccccc1)N1C(=O)c2cccc3cccc(c23)C1=O (stereo not given)	aSyn 5UTR inh inconclusive, Mdm2 MdmX PPI 63 | Mdm2 MdmX conf inactive
CC(=O)NC(=S)Nc1sc2c(c1C(N)=O)CCC(C)C2 (stereo not given)	none
C[C@@H]1CN([C@H](C)CO)C(=O)c2cc(NC(=O)Nc3ccc(C(F)(F)F)cc3)ccc2O[C@H]1CN(C)S(=O)(=O)c1ccc(Cl)cc1	Mdm2 MdmX PPI 85 (no result: KLF5 inhibitor, aSyn 5UTR inh) | Mdm2 MdmX conf inactive
CCC[C@H](CN[C@@H](CNC)[C@H](C)O)NCCc1ccc(OC)cc1	none
COc1cc(-c2cc3nc4ccccc4n3c(N)c2C#N)cc(OC)c1OC	aSyn 5UTR inh inconclusive, Mdm2 MdmX PPI 77 | Mdm2 MdmX conf 64 | Full FLuc ctr 93
c1cc2c3c(cccc3c1)NC1(CCC3(CC1)Nc1cccc4cccc(c14)N3)N2	Mdm2 MdmX PPI 72 | Mdm2 MdmX conf inactive
CCC(=O)Nc1ccc(C(=O)Cn2ncc(Cl)c(Cl)c2=O)cc1	Mdm2 MdmX PPI 86 | Mdm2 MdmX conf 63 | Full FLuc ctr 43
COC(=O)C1=C(C)NC(=S)NC1c1ccc(-c2cc(Cl)ccc2Cl)o1 (stereo not given)	none
C/C(N)=C(/C#N)C(=O)CSc1nc2ccccc2c(=O)n1-c1ccc(C)c(Cl)c1	none
COc1cc(/C(C)=N/NC(=O)c2nnn(-c3nonc3N)c2-c2cccs2)ccc1O	Mdm2 MdmX PPI 69.5 | Mdm2 MdmX conf inactive
CCOC(=O)c1sc(NC(=S)NC(=O)c2ccccc2)c(C(=O)OCC)c1C	Mdm2 MdmX PPI 85.0 | Mdm2 MdmX conf inactive
CCN(c1ccccc1)S(=O)(=O)c1ccc(Cl)c(NC(=O)c2ccc(=O)[nH]n2)c1	Mdm2 MdmX PPI 53 (no result: KLF5 inhibitor, aSyn 5UTR inh) | Mdm2 MdmX conf inactive
CC1CCCCN1C(=O)c1ccc(C(=O)c2ccccc2)cc1 (stereo not given)	none (no result: KLF5 inhibitor, aSyn 5UTR inh)
Cc1cc2ccccn2c1C(=O)c1ccc([N+](=O)[O-])o1	Mdm2 MdmX PPI 64.2 | Mdm2 MdmX conf inactive
O=C(N/N=C1/CCCc2ccccc21)C(c1ccccc1)c1ccccc1	Mdm2 MdmX PPI 58 | Mdm2 MdmX conf inactive
O=S(=O)(c1ccc(Cl)cc1)N1CCN(CCc2ccncc2)CC1	none
COc1ccc(NC(=O)/C(=C\c2ccc(OC)c(OC)c2)NC(=O)c2ccco2)cc1	none
Cn1cnnc1SCc1ccc(C(=O)N/N=C(/CCC(=O)O)c2ccc(C(C)(C)C)cc2)cc1	none (no result: KLF5 inhibitor, Jurkat NFkB inh, 697 NFkB inh, aSyn 5UTR inh, Mdm2 MdmX PPI)
COC(=O)c1cc(NC(=O)Nc2cccc(Cl)c2)ccc1Cl	Mdm2 MdmX PPI 88 | Mdm2 MdmX conf 43 | Full FLuc ctr 96
Cn1ncc2c(Nc3cccc(Cl)c3)nc(Nc3cccc(Cl)c3)nc21	Mdm2 MdmX PPI 50 | Mdm2 MdmX conf inactive
CCCOc1ccc(C(=O)C(CN2CCOCC2)c2ccccc2)cc1 (stereo not given)	Mdm2 MdmX PPI 91.3 | Mdm2 MdmX conf 84.5 | Full FLuc ctr inactive
